Rows were chosen to be rich in hits. Some 21% of all compounds tested hit in one or more screens of this group.
DT40 TDP1 no CPT: qHTS for Inhibitors of human tyrosyl-DNA phosphodiesterase 1 (TDP1): qHTS in cells in absence of CPT; DT40 Tdp1-/- hTDP1 cells, no CPT, ATP luminescence, 48 h; Potency, µM (series often up to 46.2 µM), actives largely listed as inhibitors; 15% of 420,000 active; AID 686978, 2013; further: nearly all actives have a fitted effect of over 55% in size
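Cells were dispensed at 400 per well, compounds added by pin tool, plates incubated ≥48 hr at 37 °C, then CellTiter-Glo added for 30 min at room temperature before luminescence reading. Line: DT40 Tdp1-/- complemented with hTDP1; camptothecin omitted.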
DT40 TDP1 CPT: qHTS for Inhibitors of human tyrosyl-DNA phosphodiesterase 1 (TDP1): qHTS in cells in presence of CPT. chicken DT40 Tdp1-/-;hTDP1 cells + 20 nM CPT, ATP luminescence, 48 h. Potency, µM (highest dose often 46.2 µM), hits mostly inhibitors. 12% of 420,000 active. AID 686979, 2013; further: nearly all actives have a fitted effect of over 55% in size
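Chicken DT40 Tdp1-/- cells complemented with human TDP1, 400 cells/well, exposed to compounds plus 20 nM camptothecin for at least 48 h at 37 C; viability read as ATP content by CellTiter-Glo luminescence.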
ClpP mod: qHTS Assay for Activators of ClpP. ATP-dependent Clp protease proteolytic subunit (Bacillus subtilis (strain 168)), P80244. purified B. subtilis ClpP, FRET peptide cleavage, 20 min. Potency, µM (titrated, usually from 57.5 µM). 1.9% of 340,000 active. AID 651965, 2013; active means well fitted falling curve with a large enough effect; inconclusive means small, poorly fitted or top-dose-only effect; inactive means no such curve, though single readings can be large or run the other way; further: the source files actives as falling curves though it sought activators and does not explain the sign; nearly all actives have a fitted effect of over 65% in size
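Purified B. subtilis ClpP, 10 microg/mL final in Tris/HCl pH8 with KCl, BSA, glycerol and Tween-20, cleaved an Abz/nitrotyrosine-quenched decapeptide. Fluorescence (ex 320, em 430) was read at 0 and 20 min at room temperature. Delta was normalized to 5.8 microM ADEP and DMSO/no-enzyme controls.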
IL1B secr inh: qHTS for Inhibitors of Inflammasome Signaling: IL-1-beta AlphaLISA Primary Screen; THP-1 LPS/ATP IL-1B secretion, AlphaLISA, 16 h; hits give low values; activity change, % at 57.5 µM; 4.7% of 360,000 active; AID 743279, 2014; in the data active means activity change below about -50%; inconclusive means mostly about -30% to -49%
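THP-1 cells pretreated 1 hr with compounds (up to 57.5 uM final), then stimulated with LPS (250 ng/mL final) plus ATP (1.25 mM final); secreted IL-1B measured by AlphaLISA after 16 hr, decreased signal indicating inhibition.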
DRD3 antagonist: qHTS of D3 Dopamine Receptor Antagonist: qHTS. D3R cells, DiscoveRx beta-arrestin luminescence, antagonist mode; hits give low values. max response, negative = inhibition, %. 2.5% of 360,000 active. D(3) dopamine receptor (Homo sapiens), P35462; in the data active means max response below about -50%; inconclusive means no clear call, values can overlap the other calls
Target sequence (P35462 whole entry, looked up): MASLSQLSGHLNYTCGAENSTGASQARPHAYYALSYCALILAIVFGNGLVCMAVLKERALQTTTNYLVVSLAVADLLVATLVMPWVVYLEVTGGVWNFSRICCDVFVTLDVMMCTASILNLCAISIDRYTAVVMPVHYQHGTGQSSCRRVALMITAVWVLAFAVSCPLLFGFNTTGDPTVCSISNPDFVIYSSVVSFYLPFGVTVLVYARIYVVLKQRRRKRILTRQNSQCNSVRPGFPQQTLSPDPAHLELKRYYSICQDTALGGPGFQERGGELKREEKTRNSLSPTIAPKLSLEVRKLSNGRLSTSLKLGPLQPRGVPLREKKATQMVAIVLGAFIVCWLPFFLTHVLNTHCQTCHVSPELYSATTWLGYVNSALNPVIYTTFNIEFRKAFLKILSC
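Cells plated overnight at 1500 cells/well, then exposed to library compounds with dopamine controls for 90 minutes at 37 degrees C. DiscoveRx reagent added for 30–60 minutes at room temperature; luminescence read, quantitative HTS format.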
DRD3 agonist: qHTS of D3 Dopamine Receptor Agonist: qHTS. D(3) dopamine receptor (Homo sapiens), P35462. D3R DiscoveRx beta-arrestin cells, luminescence, 90 min. max activation, %. 0.58% of 410,000 active. AID 652048, 2013; in the data active means max activation above about 30%
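Agonist mode: compounds and dopamine controls were applied to plated cells for 90 min at 37 degrees C after an overnight attachment at 1500 cells/well. Luminescent read-out followed 30 - 60 minutes at room temperature with DiscoveRx detection reagent.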
A number is an active result; n = inactive; u = inconclusive; x = no result shown. Unless noted, the call rests on the fitted dose curve; in most records, active means well fitted inhibition curve with a large enough effect; inconclusive means small, poorly fitted or top-dose-only effect; inactive means flat fitted curve, though single readings scatter.

SMILES | DT40 TDP1 no CPT | DT40 TDP1 CPT | ClpP mod | IL1B secr inh | DRD3 antagonist | DRD3 agonist
COc1cc2ccccc2cc1C(=O)N1CCc2ccccc21 | 15µM | 16µM | n | n | n | n
OC(CN1CCCCC1)Cn1c2ccc(Cl)cc2c2cc(Cl)ccc21 (centres undefined) | 15µM | u | n | x | u | n
Cc1cccc(N/C(N)=N/c2nc(CSc3ccc(Cl)cc3)cc(=O)[nH]2)c1 | 9.2µM | 8.2µM | n | n | n | n
Cc1ccccc1C(=O)Nc1cccc(NC(=O)Cn2cnc3c(=O)n(C)c(=O)n(C)c32)c1 | 8.2µM | 10µM | n | n | n | n
Cc1ccc(NC(=O)Cn2c(=O)n(Cc3nc(-c4ccccc4)no3)c(=O)c3cc4c(cc32)OCO4)cc1C | u | n | n | x | x | n
Cc1c(N(C)S(=O)(=O)c2cc(C(=O)N3CCCC3)ccc2Cl)c(=O)n(-c2ccccc2)n1C | n | n | n | n | n | n
COc1cc(C(C)=O)ccc1OCC(O)CN1CCN(c2cc(C)cc(C)c2)CC1 (centres undefined) | 16µM | u | n | n | -56 | n
O=C(c1ccc2c(=O)n(-c3ccccc3)c(=S)[nH]c2c1)N1CCCCC1 | 6.5µM | 6.5µM | n | n | n | n
CC(C)Oc1cccc(C(=O)C2CCCN(C(=O)c3ccc4c(c3)OCO4)C2)c1 (centres undefined) | u | u | n | n | n | n
COc1ccc(-c2nn(-c3ccccc3)cc2CNC[C@H]2O[C@@H](n3cnc4c(=O)[nH]c(N)nc43)[C@H](O)[C@@H]2O)cc1 | n | n | n | n | n | n
O=[N+]([O-])c1ccc(N/N=C2\CC3CC=CC23)c([N+](=O)[O-])c1 (centres undefined) | 16µM | 13µM | x | n | n | n
CCCN1CNc2c(c(=O)[nH]c(=O)n2CCc2ccc(OC)c(OC)c2)C1 | n | n | n | x | x | x
O=C1CCN(Cc2ccccc2)CCN1[C@H](COc1ccccc1)c1ccccc1 | u | u | n | n | n | n
Cc1sc2ncn(/N=C/c3ccco3)c(=O)c2c1C | n | n | x | n | n | n
NC(=O)c1cccc(-c2ccnc3c2CC(C(=O)Nc2ccc(Cl)cc2)O3)c1 (centres undefined) | 13µM | 23µM | n | n | n | n
Cc1cn(C)c(CC(=O)N2CCN(c3ccc(F)cc3)CC2)c1C(=O)O | n | n | n | x | x | n
CCOC(=O)c1cn2nc(Oc3ccc(C)cc3)ccc2n1 | u | n | x | x | n | n
Cc1ccccc1OCCC(=O)Nc1ccc(S(=O)(=O)N(C)C2CCN(C)CC2)cc1 | u | u | n | -60.9 | -61.4 | n
COc1cccc(C(=O)NCC(c2ccc3c(c2)OCO3)N2CCOCC2)c1 (centres undefined) | n | n | n | x | x | n
NC(=O)c1cccc(-c2coc3c(C(=O)NCc4ccccc4)cccc23)c1 | 18.4µM | u | n | n | n | n
COc1ccc2[nH]cc(/C=C/C(=O)c3ccccc3)c2c1 | u | u | n | -104 | n | n
CCCCN(C(=O)c1cccc(S(=O)(=O)N(CC)c2ccccc2)c1)c1c(N)n(CC(C)C)c(=O)[nH]c1=O | n | n | n | n | u | n
CCn1c(=O)cc(OCC(=O)N2CCN(c3ccc(C)cc3)C(C)C2)c2ccccc21 (centres undefined) | 6.5µM | 7.3µM | n | x | x | n
O=C(CN1C(=O)C(=O)N(Cc2ccco2)C1=O)NC1CCCCC1 | n | n | n | n | n | n
CCN(CC)C(=O)[C@H]1C[C@H](CC(=O)NCc2ccco2)C(=O)N2CCc3c([nH]c4cc(CCC(=O)N(C)C)ccc34)[C@]12C | n | n | n | n | n | n
SMILES | DT40 TDP1 no CPT | DT40 TDP1 CPT | ClpP mod | IL1B secr inh | DRD3 antagonist | DRD3 agonist
CC(C)[C@H](NC(=O)NC1CCN(Cc2ccccc2)CC1)C(=O)O | n | n | x | n | n | n
COc1ccc(C)cc1N=Nc1ccc(O)c2ncccc12 | 2.6µM | 3.3µM | n | n | -117 | n
COc1ccc(N=Cc2c(O)n(-c3cccc(C)n3)c(=O)c3ccccc23)cc1 | u | u | n | n | n | n
CC(C)n1ncc2c(C(=O)N3CCN(S(=O)(=O)c4cccc(F)c4)CC3)cc(C3CC3)nc21 | n | n | n | n | n | n
Cc1cc(NC(=O)CSc2nc3c(cc2C#N)CCCC3)no1 | u | n | n | n | n | n
Nc1cc(S(=O)(=O)N2CCCCC2)ccc1N1CCOCC1 | u | n | x | n | n | n

From PubChem
